Unmarked numbers belong to inactive results. The source made the active and inactive calls.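 How the source made its calls: active means viability at 10 µM of 29.74% or lower, 3 SD below the compound median; inactive means the rest.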
assay: viability of HCT116 lacking mutant beta-catenin – cell-based, DP diverse set, validation, pilot screen (AID 1004); conditions: HCT116 (mutant beta-catenin deleted) viability, CellTiter-Glo, 60 h; at 10 µM; active compounds read low

SMILES	viability
C=CCN1CC[C@]23c4c5ccc(O)c4O[C@H]2C(=O)CC[C@@]3(O)[C@H]1C5	96.6%
C[C@H]1CCC/C=C/C2C[C@H](O)C[C@H]2[C@H](O)/C=C/C(=O)O1 (some centres undefined)	40.4%
NCC(CC(=O)O)c1ccc(Cl)cc1 (centres undefined)	103%
C[C@]12CC[C@@H](O)C[C@@H]1CC[C@@H]1[C@@H]2CC[C@]2(C)C(=O)CC[C@@H]12	98.5%
CCCCCCCCCCCCCC(=O)O[C@@H]1[C@@H](C)[C@@]2(O)[C@@H](C=C(CO)C[C@]3(O)C(=O)C(C)=C[C@@H]23)[C@@H]2C(C)(C)[C@]12OC(C)=O	82.7%
N#CC(C#N)=Cc1cc(O)c(O)c([N+](=O)[O-])c1	101%
C=C(C)[C@H]1CN[C@H](C(=O)O)[C@H]1CC(=O)O	94.1%
CC(=O)O[C@H]1[C@H]2[C@@H](OC(=O)Cc3ccccc3)[C@@H](C)C[C@]2(OC(C)=O)C(=O)/C(C)=C/[C@@H]2[C@H](CC[C@@]13CO3)C2(C)C	89.4%
OCC1CCCN2CCCCC12 (centres undefined)	99.4%
O=C1CCC[C@H]2[C@@H]3CCCN4CCC[C@H](CN12)[C@H]34	104%
CC(C)c1cc2c(c(O)c1O)[C@@]1(C(=O)O)CCCC(C)(C)[C@@H]1CC2	103%
CC(C)(C)[C@]1(O)C[C@@H]2OC(=O)CC23C(=O)O[C@@H]2OC(=O)[C@H](O)C231 (some centres undefined)	93.5%
NCCc1c[nH]c2ccc(O)cc12	100%
CCCC[C@H]1C(=O)O[C@H](C)[C@H](NC(=O)c2cccc(NC=O)c2OC)C(=O)O[C@@H](C)[C@@H]1OC(=O)CC(C)C	95.2%
CC1=C2[C@H]3OC(=O)[C@@H](C)[C@@H]3CC[C@@]2(C)C=CC1=O	98%
N#Cc1nn(-c2c(Cl)cc(C(F)(F)F)cc2Cl)c(N)c1S(=O)C(F)(F)F (centres undefined)	92.8%
COC[C@H]1OC(=O)c2coc3c2[C@@]1(C)C1=C(C3=O)C2CCC(=O)[C@@]2(C)C[C@H]1OC(C)=O (some centres undefined)	78.1%

SMILES	viability
CN1C[C@H](CNC(=O)OCc2ccccc2)C[C@@H]2c3cccc4c3c(cn4C)C[C@H]21	80.4%
CNc1ccc2oc(C[C@@H]3OC4(CC[C@@H]3C)O[C@H](C(C)C(=O)c3ccc[nH]3)[C@H](C)C[C@H]4C)nc2c1C(=O)O (some centres undefined)	9.98% (active)
CSC(=S)NCc1c[nH]c2ccccc12	95%
CC[C@@]1(O)C(=O)OCc2c1cc1n(c2=O)-c2cc3ccccc3nc2C1	24.3% (active)
N#CC(C#N)=Cc1ccc([N+](=O)[O-])c(O)c1	97.9%
CCN1C[C@@]2(COC)C3[C@@H](OC)[C@H]4C1[C@@]3(C1C[C@]3(O)C(OC)[C@H](O)[C@@]4(OC(C)=O)C1[C@H]3OC(=O)c1ccccc1)[C@H](OC)C[C@H]2O (some centres undefined)	99.8%
O=C1C=CC(=O)C(Cl)=C1	101%
CC/C(=C(\c1ccccc1)c1ccc(OCCN(C)C)cc1)c1ccccc1	67.6%
O=C1C=C2C=C[C@@H]3C[C@@]2(O1)[C@H]1CCCCN31	86%
C[C@@H]1CC[C@H]2[C@@H](C)C(=O)O[C@@H]3OC4(C)CC[C@@H]1[C@]32OO4	100%
CCCN1CCC[C@@H]2Cc3cn[nH]c3C[C@H]21	103%
COC(=O)C(O)C(O)(CCC(C)C)C(=O)OC1C(OC)=CC23CCCN2CCc2cc4c(cc2C13)OCO4 (centres undefined)	30%
COC1=C[C@@H]2[C@@H]3Cc4ccc(OC)c(O)c4[C@]2(CCN3C)CC1=O	96.9%
CN(C)[C@@H]1C(=O)C(C(N)=O)=C(O)[C@@]2(O)C(=O)C3=C(O)c4c(O)cccc4[C@@](C)(O)C3CC12 (some centres undefined)	98.3%
C[C@@H]1O[C@@H](OC2CC(O)C3(CO)C4C(CCC3(O)C2)C2(O)CCC(C3=CC(=O)OC3)C2(C)C[C@H]4O)[C@H](O)[C@H](O)[C@H]1O (some centres undefined)	128%
O[C@H]1[C@H](O)[C@@H](O)CN2CC[C@H](O)[C@H]12	95.4%
Nc1ccncc1	103%

Source: PubChem BioAssay AID1004 (SRMLSC, 2008)
